Values without a mark were called inactive. Results filed as inconclusive are left out. Active and inactive are the calls of the source. Calls come from the whole dose curve; as a rule, active = well fitted curve in the direction sought with a large enough effect; inconclusive = small, poorly fitted or top-dose-only effect, or another doubt; inactive = no such curve, though single readings can be large; an effect the other way counts as inactive or inconclusive.
biological target: Guanine nucleotide-binding protein G(i) subunit alpha-1 (Homo sapiens) (UniProt P63096); assay: qHTS Assay for Inhibitors of RGS12 GoLoco Motif Activity (Green Fluorophore) (AID 879); settings: Galphai1/FITC-RGS12 GoLoco peptide, fluorescence polarization; series mostly up to 57.1 µM; activity, negative = inhibition: at the top concentration;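 note: 0% = labeled peptide with Gαi1 and full inhibition = labeled peptide alone without protein; negative values mean loss of peptide binding seen as reduced polarization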
In short: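 Fluorescence polarization assay: 50 nM Gαi1 with 10 nM FITC-labeled RGS12 GoLoco peptide in 10 mM Tris pH 7.5, 150 mM NaCl, 0.1 mM GDP, 0.05% NP40, 10 min at room temperature with compound.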

Sequence of Guanine nucleotide-binding protein G(i) subunit alpha-1 (Homo sapiens) (P63096 whole entry, looked up): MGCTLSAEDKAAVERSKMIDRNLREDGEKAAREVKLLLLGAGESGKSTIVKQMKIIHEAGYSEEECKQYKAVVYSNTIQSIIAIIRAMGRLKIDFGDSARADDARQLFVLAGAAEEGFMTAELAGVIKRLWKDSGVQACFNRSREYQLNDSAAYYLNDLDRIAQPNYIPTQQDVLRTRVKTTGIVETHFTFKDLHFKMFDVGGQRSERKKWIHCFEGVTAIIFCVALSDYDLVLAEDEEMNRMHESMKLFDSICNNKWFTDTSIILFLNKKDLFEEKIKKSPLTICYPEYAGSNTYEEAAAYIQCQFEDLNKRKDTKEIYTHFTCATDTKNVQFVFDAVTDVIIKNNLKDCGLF

SMILES	activity, negative = inhibition [%]
CC[N+](C)(C)Cc1ccccc1Br	-12.5
CN=C(NC#N)Nc1ccc(C2=NNC(=O)C[C@@H]2C)cc1	-13.4
COc1ccc(CCNC[C@H](O)c2ccc(O)cc2)cc1OC	-23.6

biological target: Cytochrome P450 2C9 (Homo sapiens) (UniProt P11712); assay: qHTS Assay for Inhibitors and Substrates of Cytochrome P450 2C9 (AID 883); settings: recombinant CYP2C9, luciferin-H luminescence, 60 min; series mostly up to 25.6 µM; activity change, negative = inhibition: at the top concentration; note: % is set by controls: 0 for no effect and ±100 for the full control effect; nearly all actives have a fitted effect of over 60% in size
In short: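 Turnover of Luciferin-H (100uM, KM) by 10nM human CYP2C9 was measured over 60 min at 37C with NADPH regeneration; inhibitors and some substrates reduce luminescence. Data normalized to sulphaphenazole 57uM.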

Sequence of Cytochrome P450 2C9 (Homo sapiens) (P11712 whole entry, looked up): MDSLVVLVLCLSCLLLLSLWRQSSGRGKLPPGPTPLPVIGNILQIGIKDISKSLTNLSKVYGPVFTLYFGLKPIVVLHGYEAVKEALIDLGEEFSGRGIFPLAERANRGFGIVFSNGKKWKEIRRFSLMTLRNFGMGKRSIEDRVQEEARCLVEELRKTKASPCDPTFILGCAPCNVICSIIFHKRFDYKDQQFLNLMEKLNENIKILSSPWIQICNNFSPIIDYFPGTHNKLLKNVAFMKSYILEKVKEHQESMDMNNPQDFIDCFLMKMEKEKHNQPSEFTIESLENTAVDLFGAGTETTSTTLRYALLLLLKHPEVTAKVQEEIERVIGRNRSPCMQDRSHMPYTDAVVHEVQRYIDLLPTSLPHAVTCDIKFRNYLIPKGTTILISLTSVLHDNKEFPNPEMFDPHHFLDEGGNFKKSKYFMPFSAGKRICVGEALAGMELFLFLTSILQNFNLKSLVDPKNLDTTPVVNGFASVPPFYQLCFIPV

SMILES	activity change, negative = inhibition
O=C(O)CCC(=O)C(=O)O	0.986% [at 11.4 µM]
Cc1c(C)c2c(c(C)c1O)CC[C@@](C)(CCC[C@@H](C)CCC[C@@H](C)CCCC(C)C)O2	32.2%
CN=C(NC#N)Nc1ccc(C2=NNC(=O)C[C@@H]2C)cc1	4.24% [at 57.1 µM]
CCN(CC)Cc1cc(Nc2ccnc3cc(Cl)ccc23)ccc1O	-14.3%

biological target: Cytochrome P450 3A4 (Homo sapiens) (UniProt P08684); assay: qHTS Assay for Inhibitors and Substrates of Cytochrome P450 3A4 (AID 884); settings: recombinant CYP3A4, Luciferin-PPXE luminescence; series mostly up to 57.1 µM; activity change, negative = inhibition: at the top concentration; note: nearly all actives have a fitted effect of over 50% in size; note: potency is the fitted concentration of half-maximal effect; for activity change, negative = inhibition: % is set by controls: 0 for no effect and ±100 for the full control effect
In short: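 20 nM human CYP3A4 with 25 uM Luciferin-PPXE (at KM) in 200 mM KPO4, preincubated 10 min with compound; NADPH regeneration started a 60 min RT reaction. Luciferin detected by luminescence, normalized to 57 uM ketoconazole as full inhibition.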

Sequence of Cytochrome P450 3A4 (Homo sapiens) (P08684 whole entry, looked up): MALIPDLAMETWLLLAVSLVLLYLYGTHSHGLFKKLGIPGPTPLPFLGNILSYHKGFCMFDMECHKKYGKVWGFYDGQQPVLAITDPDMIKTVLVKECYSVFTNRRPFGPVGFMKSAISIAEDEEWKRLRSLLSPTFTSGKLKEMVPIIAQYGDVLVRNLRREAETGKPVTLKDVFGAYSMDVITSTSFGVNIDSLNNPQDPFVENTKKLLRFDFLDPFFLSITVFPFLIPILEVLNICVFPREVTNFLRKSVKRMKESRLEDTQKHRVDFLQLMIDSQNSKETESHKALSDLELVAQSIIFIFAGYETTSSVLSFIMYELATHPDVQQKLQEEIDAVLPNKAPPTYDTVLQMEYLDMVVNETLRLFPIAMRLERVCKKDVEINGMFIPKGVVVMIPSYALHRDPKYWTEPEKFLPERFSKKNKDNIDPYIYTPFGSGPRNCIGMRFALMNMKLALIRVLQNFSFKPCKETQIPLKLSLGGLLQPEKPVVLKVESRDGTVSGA

SMILES	activity change, negative = inhibition	Potency
Cc1c(C)c2c(c(C)c1O)CC[C@@](C)(CCC[C@H](C)CCC[C@H](C)CCCC(C)C)O2	9.98%	–
CC(O)CO (stereo unspecified)	–	inactive
O=S(=O)(O)O	–	inactive
CC1=C(/C=C/C(C)=C/C=C/C(C)=C/C=C/C=C(C)/C=C/C=C(C)/C=C/C2=C(C)C(=O)CCC2(C)C)C(C)(C)CCC1=O	4.96%	–
CCOC(C)=O	-9.35%	–
OCc1ccccc1O[C@@H]1O[C@H](CO)[C@@H](O)[C@H](O)[C@H]1O	-7.83%	–
CC1=C(/C=C/C(C)=C/C=C/C(C)=C/C=C/C=C(C)/C=C/C=C(C)/C=C/C2=C(C)CCCC2(C)C)C(C)(C)CCC1	-42%	–
Oc1cc(O)c2c(c1)OC(c1ccc(O)c(O)c1)C(O)C2 (stereo unspecified)	-42.2%	–
Cc1cn([C@H]2C[C@H](O)[C@@H](CO)O2)c(=O)[nH]c1=O	-14.6%	–
CC(Cc1ccc(O)c(O)c1)C(C)Cc1ccc(O)c(O)c1 (stereo unspecified)	–	12.6 µM (active)
O=c1ccn([C@@H]2O[C@H](CO)[C@@H](O)[C@H]2O)c(=O)[nH]1	-11.8%	–
CCN(CC)Cc1cc(Nc2ccnc3cc(Cl)ccc23)ccc1O	34.3% [at 25.6 µM]	–
Nc1ccn([C@H]2CS[C@@H](CO)O2)c(=O)n1	0.403%	–
O=C(O)CN(CCN(CC(=O)O)CC(=O)O)CC(=O)O	-8.32%	–
CCCCCCCC(=O)O	–	inactive

biological target: Cytochrome P450 2C19 (Homo sapiens) (UniProt P33261); assay: qHTS Assay for Inhibitors and Substrates of Cytochrome P450 2C19 (AID 899); settings: recombinant CYP2C19, luciferin-H EGE luminescence; series mostly up to 25.6 µM; activity, negative = inhibition: at the top concentration; note: % is set by controls: 0 for no effect and ±100 for the full control effect; nearly all actives have a fitted effect of over 60% in size
In short: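 Reactions contain 5nM enzyme, 10uM Luciferin-H EGE (KM) and 50mM KPO4; compound preincubates 10 min at 37C, NADPH regeneration starts turnover for 60 min. Luminescence after detection reagent gives activity.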

Sequence of Cytochrome P450 2C19 (Homo sapiens) (P33261 whole entry, looked up): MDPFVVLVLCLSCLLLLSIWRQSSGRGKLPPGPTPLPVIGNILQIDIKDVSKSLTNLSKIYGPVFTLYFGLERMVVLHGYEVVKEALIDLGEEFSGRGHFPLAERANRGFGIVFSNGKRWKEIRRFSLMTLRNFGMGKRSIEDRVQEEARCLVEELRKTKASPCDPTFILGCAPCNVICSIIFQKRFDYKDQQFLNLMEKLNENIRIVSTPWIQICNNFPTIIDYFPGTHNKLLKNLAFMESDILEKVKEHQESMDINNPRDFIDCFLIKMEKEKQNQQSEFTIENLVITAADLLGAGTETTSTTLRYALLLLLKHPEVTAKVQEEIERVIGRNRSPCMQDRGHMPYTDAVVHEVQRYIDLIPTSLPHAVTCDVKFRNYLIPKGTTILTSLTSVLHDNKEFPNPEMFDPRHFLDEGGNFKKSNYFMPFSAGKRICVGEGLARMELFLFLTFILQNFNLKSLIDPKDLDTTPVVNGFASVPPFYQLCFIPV

SMILES	activity, negative = inhibition
O=C(O)CCC(=O)C(=O)O	22.5% [at 11.4 µM]
Cc1c(C)c2c(c(C)c1O)CC[C@@](C)(CCC[C@@H](C)CCC[C@@H](C)CCCC(C)C)O2	61.2%
CN=C(NC#N)Nc1ccc(C2=NNC(=O)C[C@@H]2C)cc1	61.9% [at 57.1 µM]
CCN(CC)Cc1cc(Nc2ccnc3cc(Cl)ccc23)ccc1O	25.9%

system: not listed separately; assay: Confirmation and Secondary Assay for Modulators of Hemoglobin Beta Chain Splicing at IVS2 654 locus (AID 910); settings: HeLa EGFP-654 splicing reporter, GFP fluorescence, 48 h; series mostly up to 46.1 µM; activation (splicing correction): at the top concentration;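 note: HeLa cells stably carrying EGFP split by mutant beta-globin IVS2-654 intron; per-well total GFP intensity by laser scanning cytometry after 2-day treatment; % of control where 0% means no effect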
In short: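 Readout: per-well total peak green fluorescence (488 nm ex, 500–520 nm em) from objects 5–250 µm, reflecting correct splicing of an EGFP-654 reporter. Compounds were applied for 2 days at 37 °C to overnight-plated HeLa EGFP-654 cells; controls were DMSO and 500 nM IVS2-654 PNA.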

SMILES	activation (splicing correction)
CC1=C(/C=C/C(C)=C/C=C/C(C)=C/C=C/C=C(C)/C=C/C=C(C)/C=C/C2=C(C)C(=O)CCC2(C)C)C(C)(C)CCC1=O	1.42% [at 38.3 µM]
CC1=C(/C=C/C(C)=C/C=C/C(C)=C/C=C/C=C(C)/C=C/C=C(C)/C=C/C2=C(C)CCCC2(C)C)C(C)(C)CCC1	0.333% [at 38.3 µM]
Oc1cc(O)c2c(c1)OC(c1ccc(O)c(O)c1)C(O)C2 (stereo unspecified)	4.64%
O=C(O)CN(CCN(CC(=O)O)CC(=O)O)CC(=O)O	-0.499%

system: not listed separately; assay: Cell Viability - LYMP2-001 (AID 921); settings: LYMP2-001 lymphoblastoid cell viability; series mostly up to 92.2 µM; activity change, negative = cytotoxic: at the top concentration;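 note: 0% = DMSO only and full inhibition = tetraoctylammonium bromide control wells; nearly all actives have a fitted effect of over 70% in size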
In short: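 Cellular ATP loss read by luciferase luminescence after 24 h compound exposure at 37 C in complete medium. LYMP2-001 lymphoblastoid cells, 2500/well; qHTS concentration-response data fitted with Hill equation for AC50.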

SMILES	activity change, negative = cytotoxic [%]	Potency
O=C(O)CCC(=O)C(=O)O	-5.32	–
CC(O)CO (stereo unspecified)	–	inactive
O=S(=O)(O)O	–	inactive
CCOC(C)=O	-10.5	–
Nc1ccn([C@H]2CS[C@@H](CO)O2)c(=O)n1	-29.3	–
CCCCCCCC(=O)O	-15.2	–

— PubChem BioAssay (NCATS)
